# PubChem BioAssay (NCI)
# Where “and” joins values, the source holds several entries; their conditions need not be identical. Equal values may be shown once. This is part of a sample that, as a whole, favours compounds with a hit. Of some 83,000 tested, about 20% had one in any assay.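 Testing used 96-well plates and a 48-hour single-concentration exposure. Example: -40 means 40% of the starting cells died.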 A number with no mark means an inactive call. Calls of active or inactive are those of the source. How the source made its calls: active means growth percent below 10; inactive means the rest.
# Columns and labels:
# Assay in all cases: NCI-60 one-dose screen, 48 h (100 = growth as untreated, 0 = no growth, -100 = all killed)
# RPMI-8226 leukemia = test system: RPMI-8226 leukemia
# OVCAR-8 ovarian = settings: 10 µM
# OVCAR-5 ovarian = test system: OVCAR-5 ovarian
# OVCAR-4 ovarian = test system: OVCAR-4 ovarian
# SK-OV-3 ovarian = test system: SK-OV-3 ovarian
# IGROV1 ovarian = test system: IGROV1 ovarian
# HS 578T breast = test system: HS 578T breast
# NCI/ADR-RES ovarian = test system: NCI/ADR-RES ovarian
# T-47D breast = test system: T-47D breast
# BT-549 breast = test system: BT-549 breast
# MDA-MB-435 melanoma = test system: MDA-MB-435 melanoma
# SW-620 colon = test system: SW-620 colon
# MCF7 breast = test system: MCF7 breast
# HCT-116 colon = test system: HCT-116 colon
# HCC-2998 colon = test system: HCC-2998 colon
# KM12 colon = test system: KM12 colon
# OVCAR-3 ovarian = settings: 10 µM
structure (smiles),measurement,setting,value
COc1ccc2oc(-c3ccc(Cl)cc3)c(N3CCN(C)CC3)c2c1,growth,RPMI-8226 leukemia; 10 µM,-10.3% (active)
same,growth,OVCAR-8 ovarian,31.8%
same,growth,OVCAR-5 ovarian; 10 µM,2.8% (active)
same,growth,OVCAR-4 ovarian; 10 µM,78.2%
same,growth,SK-OV-3 ovarian; 10 µM,55.1%
same,growth,IGROV1 ovarian; 10 µM,-87.5% (active)
same,growth,HS 578T breast; 10 µM,28.3%
same,growth,NCI/ADR-RES ovarian; 10 µM,-10.9% (active)
same,growth,T-47D breast; 10 µM,14.6%
same,growth,BT-549 breast; 10 µM,134%
same,growth,MDA-MB-435 melanoma; 10 µM,-19.3% (active)
same,growth,SW-620 colon; 10 µM,0.0094% (active)
same,growth,MCF7 breast; 10 µM,-75.8% (active)
same,growth,HCT-116 colon; 10 µM,22.4%
same,growth,HCC-2998 colon; 10 µM,-12.4% (active)
same,growth,KM12 colon; 10 µM,-46.6% (active)
O=C1C=CC(=O)N1c1ccc(N2C(=O)C=CC2=O)cc1,growth,RPMI-8226 leukemia; 10 µM,38.6%
same,growth,OVCAR-8 ovarian,109%
same,growth,OVCAR-5 ovarian; 10 µM,97.7%
same,growth,OVCAR-4 ovarian; 10 µM,101%
same,growth,SK-OV-3 ovarian; 10 µM,97.3%
same,growth,IGROV1 ovarian; 10 µM,105%
same,growth,HS 578T breast; 10 µM,128%
same,growth,NCI/ADR-RES ovarian; 10 µM,102%
same,growth,T-47D breast; 10 µM,95.9%
same,growth,BT-549 breast; 10 µM,89.6%
same,growth,MDA-MB-435 melanoma; 10 µM,107%
same,growth,SW-620 colon; 10 µM,112%
same,growth,MCF7 breast; 10 µM,97%
same,growth,HCT-116 colon; 10 µM,98.3%
same,growth,HCC-2998 colon; 10 µM,115%
same,growth,KM12 colon; 10 µM,113%
O=C(O)c1ccccc1.[Ag],growth,RPMI-8226 leukemia; 10 µM,96.9%
same,growth,OVCAR-8 ovarian,96.8%
same,growth,OVCAR-5 ovarian; 10 µM,102%
same,growth,OVCAR-4 ovarian; 10 µM,95%
same,growth,SK-OV-3 ovarian; 10 µM,109%
same,growth,IGROV1 ovarian; 10 µM,116%
same,growth,OVCAR-3 ovarian,113%
same,growth,HS 578T breast; 10 µM,114%
same,growth,NCI/ADR-RES ovarian; 10 µM,93.2%
same,growth,T-47D breast; 10 µM,72.6%
same,growth,BT-549 breast; 10 µM,99.4%
same,growth,MDA-MB-435 melanoma; 10 µM,88.5%
same,growth,MCF7 breast; 10 µM,96.4%
same,growth,HCT-116 colon; 10 µM,96.8%
same,growth,HCC-2998 colon; 10 µM,109%
same,growth,KM12 colon; 10 µM,89.3%
CN(C)c1ccc(/C=C/c2ccnc3ccccc23)cc1N,growth,RPMI-8226 leukemia; 10 µM,37.4%
same,growth,OVCAR-8 ovarian,75.3%
same,growth,OVCAR-5 ovarian; 10 µM,91.8%
same,growth,OVCAR-4 ovarian; 10 µM,58.2%
same,growth,SK-OV-3 ovarian; 10 µM,72%
same,growth,IGROV1 ovarian; 10 µM,65.7%
same,growth,HS 578T breast; 10 µM,80.2%
same,growth,NCI/ADR-RES ovarian; 10 µM,68%
same,growth,T-47D breast; 10 µM,48.3%
same,growth,BT-549 breast; 10 µM,60.3%
same,growth,MDA-MB-435 melanoma; 10 µM,38.6%
same,growth,SW-620 colon; 10 µM,78.4%
same,growth,MCF7 breast; 10 µM,62.9%
same,growth,HCT-116 colon; 10 µM,49.3%
same,growth,HCC-2998 colon; 10 µM,104%
same,growth,KM12 colon; 10 µM,61.5%
O=C1c2cccc3cc([N+](=O)[O-])cc(c23)C(=O)N1CCN1CCCC1,growth,RPMI-8226 leukemia; 10 µM,-19.1% (active)
same,growth,OVCAR-8 ovarian,9.55% (active)
same,growth,OVCAR-5 ovarian; 10 µM,-1.73% (active)
same,growth,OVCAR-4 ovarian; 10 µM,3.14% (active)
same,growth,SK-OV-3 ovarian; 10 µM,-0.119% (active)
same,growth,IGROV1 ovarian; 10 µM,-2.59% (active)
same,growth,HS 578T breast; 10 µM,-25.4% (active)
same,growth,NCI/ADR-RES ovarian; 10 µM,-2.54% (active)
same,growth,T-47D breast; 10 µM,-6.31% (active)
same,growth,BT-549 breast; 10 µM,3.71% (active)
same,growth,MDA-MB-435 melanoma; 10 µM,16.2%
same,growth,SW-620 colon; 10 µM,-4.97% (active)
same,growth,MCF7 breast; 10 µM,1.22% (active)
same,growth,HCT-116 colon; 10 µM,-37.6% (active)
same,growth,HCC-2998 colon; 10 µM,-69.6% (active)
same,growth,KM12 colon; 10 µM,1.61% (active)
CN(CC(=O)O)c1ccc(/C=C/c2ccnc3ccccc23)cc1,growth,RPMI-8226 leukemia; 10 µM,70.4%
same,growth,OVCAR-8 ovarian,80%
same,growth,OVCAR-5 ovarian; 10 µM,123%
same,growth,OVCAR-4 ovarian; 10 µM,86.2%
same,growth,SK-OV-3 ovarian; 10 µM,91.3%
same,growth,IGROV1 ovarian; 10 µM,77.4%
same,growth,HS 578T breast; 10 µM,84.6%
same,growth,NCI/ADR-RES ovarian; 10 µM,89.3%
same,growth,T-47D breast; 10 µM,55.4%
same,growth,BT-549 breast; 10 µM,65.3%
same,growth,MDA-MB-435 melanoma; 10 µM,38.1%
same,growth,SW-620 colon; 10 µM,84.3%
same,growth,MCF7 breast; 10 µM,31.8%
same,growth,HCT-116 colon; 10 µM,89.4%
same,growth,HCC-2998 colon; 10 µM,91.9%
same,growth,KM12 colon; 10 µM,85.2%
COc1cccc(C(c2cc3c(cc2O)OCO3)N2CCOCC2)c1OC (stereo not drawn),growth,RPMI-8226 leukemia; 10 µM,105%
same,growth,OVCAR-8 ovarian,99.2%
same,growth,OVCAR-5 ovarian; 10 µM,104%
same,growth,OVCAR-4 ovarian; 10 µM,99.5%
same,growth,SK-OV-3 ovarian; 10 µM,101%
same,growth,IGROV1 ovarian; 10 µM,101%
same,growth,HS 578T breast; 10 µM,95.5%
same,growth,NCI/ADR-RES ovarian; 10 µM,104%
same,growth,T-47D breast; 10 µM,97.2%
same,growth,BT-549 breast; 10 µM,94.7%
same,growth,MDA-MB-435 melanoma; 10 µM,98%
same,growth,SW-620 colon; 10 µM,102%
same,growth,MCF7 breast; 10 µM,96.5%
same,growth,HCT-116 colon; 10 µM,102%
same,growth,HCC-2998 colon; 10 µM,113%
same,growth,KM12 colon; 10 µM,108%
S=P(N1CC1)(N1CC1)N1CC1,growth,RPMI-8226 leukemia; 10 µM,99.2% and 136%
same,growth,RPMI-8226 leukemia; 100 µM,51.4%
same,growth,OVCAR-8 ovarian,110% and 80.7%
same,growth,OVCAR-5 ovarian; 10 µM,108% and 77.1%
same,growth,OVCAR-5 ovarian; 100 µM,64.7%
same,growth,OVCAR-4 ovarian; 10 µM,116% and 90.4%
same,growth,OVCAR-4 ovarian; 100 µM,87.9%
same,growth,SK-OV-3 ovarian; 10 µM,110% and 108%
same,growth,SK-OV-3 ovarian; 100 µM,67.2%
same,growth,IGROV1 ovarian; 10 µM,101% and 78.2%
same,growth,IGROV1 ovarian; 100 µM,70.7%
same,growth,HS 578T breast; 10 µM,113% and 126%
same,growth,HS 578T breast; 100 µM,66%
same,growth,NCI/ADR-RES ovarian; 10 µM,107% and 88.6%
same,growth,NCI/ADR-RES ovarian; 100 µM,40.3%
same,growth,T-47D breast; 10 µM,103% and 98.1%
same,growth,T-47D breast; 100 µM,53.7%
same,growth,BT-549 breast; 10 µM,102% and 85.8%
same,growth,BT-549 breast; 100 µM,47.5%
same,growth,MDA-MB-435 melanoma; 10 µM,105% and 97.2%
same,growth,MDA-MB-435 melanoma; 100 µM,64.8%
same,growth,SW-620 colon; 10 µM,110% and 93.6%
same,growth,SW-620 colon; 100 µM,73%
same,growth,MCF7 breast; 10 µM,69.5%
same,growth,MCF7 breast; 100 µM,29.3%
same,growth,HCT-116 colon; 10 µM,95.9% and 73.8%
same,growth,HCT-116 colon; 100 µM,51.3%
same,growth,HCC-2998 colon; 10 µM,109%
same,growth,HCC-2998 colon; 100 µM,-5.61% (active)
same,growth,KM12 colon; 10 µM,111% and 104%
same,growth,KM12 colon; 100 µM,83%
